Assay outcomes from PubChem.
HP1b binding inh = blocks HP1-beta chromodomain binding to methylated histone tails; P83916; AlphaScreen HP1-beta / biotin-H3K9me3 peptide binding; Potency, µM (highest dose often 114 µM), without a hit: top-dose activity change, negative = inhibition, hits mostly inhibitors; hit rate 0.56% among 390,000; AID 540317; note: potency is the fitted concentration of half-maximal effect; nearly all actives have a fitted effect of over 70% in size
Target sequence (P83916 whole entry, looked up): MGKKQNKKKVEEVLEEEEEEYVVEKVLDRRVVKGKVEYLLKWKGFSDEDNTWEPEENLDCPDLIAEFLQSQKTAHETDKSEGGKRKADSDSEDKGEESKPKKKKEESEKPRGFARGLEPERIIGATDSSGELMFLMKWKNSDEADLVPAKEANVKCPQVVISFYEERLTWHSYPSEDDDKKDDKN
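Compound inhibition of the preformed complex between 50 nM HP1-beta and 50 nM biotinylated H3K9me3 peptide was read by AlphaScreen. Buffer was PBS pH 7.4 with 0.01% Tween-20. Incubations ran 30 min at room temperature, with 10 ug/mL donor/acceptor beads.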
TDP1 inh = inhibitors of human tyrosyl-DNA phosphodiesterase TDP1. Q9NUW8. recombinant TDP1, AlphaScreen DNA substrate cleavage. Potency, µM (top dose mostly 130 µM), without a hit: at the highest dose activity change, negative = inhibition, hits mostly inhibitors. hit rate 0.28% among 350,000; note: potency is the fitted concentration of half-maximal effect; % is set by controls: 0 for no effect and ±100 for the full control effect; nearly all actives have a fitted effect of over 40% in size
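Steps: enzyme plus compound, 15 min RT; add biotin/phosphotyrosine-FITC oligonucleotide (15 nM final), react 5 min; add donor/acceptor beads (10 ug/ml final), 10 min; read AlphaScreen. Tdp1 at 1 nM final.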
Six1-Eya2 blk = inhibitors of human Six1/Eya2 interaction; activity change, % (concentration not given with the values); AID 651725; hit rate 0.56% among 360,000; AlphaScreen GST-Six1/His-Eya2 binding, biochemical; hits give low values; Q15475+O00167; in the data active = activity change below about -65%; inconclusive = mostly about -30% to -63%; note: % is set by controls: 0 for no effect and ±100 for the full control effect
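AlphaScreen luminescence read after one hour at 37 °C in darkness. Pin-transferred compounds met GST-Six1 and His-Eya2 protein (5X stock 250 nM/500 nM) plus glutathione donor and Ni-chelate acceptor beads (5X, 50 ug/mL).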
JMJD2A Tudor = JMJD2A Tudor domain (human) inhibition; AlphaScreen JMJD2A-Tudor / H3K4me3 peptide binding; Potency, µM (titrated, usually from 114 µM), inactives show at the highest dose activity change, negative = inhibition, actives largely listed as inhibitors; hit rate 4.4% among 390,000; AID 504339; note: potency is the fitted concentration of half-maximal effect; % is set by controls: 0 for no effect and ±100 for the full control effect; nearly all actives have a fitted effect of over 50% in size
BAZ2B inh = BAZ2B (human) inhibition | Q9UIF8 | AlphaScreen BAZ2B-H3K14Ac peptide displacement | Potency, µM (highest dose often 114 µM), for inactives: top-dose activity change, negative = inhibition, usual class: inhibitors | hit rate 4.4% among 360,000; note: potency is the fitted concentration of half-maximal effect; % is set by controls: 0 for no effect and ±100 for the full control effect; nearly all actives have a fitted effect of over 60% in size
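AlphaScreen luminescence quantifies BAZ2B engagement of H3K14Ac peptide; the protein and biotinylated peptide are both at 50 nM final, buffer PBS pH 7.4 with 0.01% Tween-20, all steps at room temperature.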
CtBP-E1A inh = CtBP/E1A binding inhibition. AlphaScreen GST-E1A/His-CtBP binding, 1536-well; hits give low values. activity change, % (concentration not given with the values). hit rate 0.49% among 340,000. AID 651724; in the data active = activity change below about -65%; inconclusive = mostly about -30% to -63%; note: % is set by controls: 0 for no effect and ±100 for the full control effect
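AlphaScreen with 125 nM GST-E1A and 125 nM His-CtBP (5X stocks) in Tris pH 8.0, 300 mM NaCl, BSA, Tween 20, TCEP. Compounds preincubated 2 h at 37 deg C, then glutathione donor/nickel acceptor beads added for 1 h at 37 deg C in dark.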
ME-1 growth = reduces ME-1 leukemia cell proliferation. hit rate 20% among 140. shares compounds with BAZ2B inh. Potency, µM (highest dose often 56.1 µM), inactives show top-dose activity change, negative = inhibition, most hits filed as inhibitors. ME-1 cell proliferation, ATP luminescence, 48 h. AID 504370
Active calls of the source: *; u = inconclusive; x = no result given; [ ] = dose if it differs, or a comment. The list is not random: actives were taken first. Their share in the collection is about 5.3%. Unless noted, calls come from the whole dose curve; as a rule, active = well fitted curve in the direction sought with a large enough effect; inconclusive = small, poorly fitted or top-dose-only effect, or another doubt; inactive = no such curve, though single readings can be large; an effect the other way counts as inactive or inconclusive.

SMILES	HP1b binding inh	TDP1 inh	Six1-Eya2 blk	JMJD2A Tudor	BAZ2B inh	CtBP-E1A inh	others
Cc1nnc(SCc2ccc([N+](=O)[O-])cc2)o1	-24%	3%	-2	13µM*	u	8
CC(=O)c1ccc(NC(=O)CSc2nnc3c(n2)[nH]c2ccccc23)cc1	41%	-2%	x	-22%	-30%	x
O=C(O)c1n[nH]c2ccccc12	-2%	-3%	-7	28µM*	-27%	-8
Nc1c(C(=O)NCC2CCCO2)sc2nc3c(c(-c4ccco4)c12)CC/C3=C\c1ccco1 (stereo unspecified)	u	u	u	2µM*	8.9µM*	-26	ME-1 growth=u
OC[C@@H](O)COc1cccc2ccccc12	x	8%	x	x	x	x
COc1ccc2[nH]c3c(c2c1)CCN1C(=O)C(CC(=O)NCc2ccc(OC)c(OC)c2)C[C@H](C(=O)N2CCOCC2)[C@@]31CCC1CCCC1 (stereo partly specified)	5%	0%[56.1 µM]	-7	50µM*	x	-5
Cc1ccc(NC(=O)N2CCC(NC(=O)c3cccc(C)c3)CC2)cc1	u	x	-9	40µM*	50µM*	-6
Cc1c(-c2ccc(Br)cc2)nc2ccccn12	-8%	-3%	0	-19%	-5%	-15
O=C(COC(=O)/C=C/c1ccc(F)cc1)NCc1ccco1	26%	8%	1	-24%	-14%	-6
COc1cccc(CN(C)CC(O)COc2cc(Cl)ccc2Cl)c1 (stereo unspecified)	u	x	2	6.3µM*	56µM*	x
CN(C)c1nc(-c2ccccn2)nnc1-c1ccccc1	48%	10%	-92*	4µM*	0.79µM*	-96*	ME-1 growth=16µM*
COc1cccc(NC(=O)N2CCC(CN3CCOCC3)CC2)c1	27%	-1%	x	-9%	3%	x
CC(C)c1ccc(NC(=O)CCCc2nc(-c3ccc(Cl)cc3)no2)cc1	41%	1%	x	-3%	-32%	x
O=C(Nc1ccc(Cl)cc1)Nc1ccccc1Sc1ncc([N+](=O)[O-])s1	8%	7%	-27	u	28µM*	-13
C#CCOCCOCCOCCNc1nc(N2CCN(C(=O)C([C@@H](C)CC)n3cc(C(N)CO)nn3)CC2)nc(N2CCN(C(=O)[C@H](CCC(=O)O)n3cc(C(N)[C@H](C)CC)nn3)CC2)n1 (stereo partly specified)	x	-2%	x	x	35µM*	x
CCC(C)NCCCCOc1ccc(Cl)cc1C (stereo unspecified)	-20%	6%	4	14µM*	-13%	7
Cc1ccc(N2CCN(/N=C/C(Cl)=C/c3ccccc3)CC2)cc1	23%	0%	-7	-23%	-11%	-2
CSc1ccc(/C=N/N2CCN(c3ccccc3)CC2)cc1	24%	5%	-1	-6%	-13%	8
CCOC(=O)/C(C#N)=C/c1ccc(OC(=O)c2ccccn2)cc1	17%	3%	-87*	0.79µM*	4.5µM*	-3	ME-1 growth=-8%[25.6 µM]
O=C(C1CCN(CCCc2ccccc2)CC1)N(CCc1ccccc1)Cc1ccccc1	u	-3%	-1	1.1µM*	u	-19
COc1ccc(NCc2nc3ccccc3n2CCOc2ccccc2)cc1	-67%	11%	u	40µM*	18µM*	-20
CCc1ccc2oc(-c3cc(N)ccc3Cl)nc2c1	7%	5%	5	-5%	u	-2
CC1(C)CC=C(O[Si](C)(c2ccccc2)c2ccccc2)CC1	x	7%	x	x	x	x
Cc1ccc(-c2cc(C(=O)Nc3ccc(SC(F)F)cc3)no2)cc1F	7%	9%	x	-27%	u	x
Cc1cc(O)c(C(C)C)cc1NC(=O)Nc1ccc([N+](=O)[O-])cc1	-26%	x	4	u	x	-10
SMILES	HP1b binding inh	TDP1 inh	Six1-Eya2 blk	JMJD2A Tudor	BAZ2B inh	CtBP-E1A inh	others
COc1ccc(CCNCC(O)COc2ccc(OC)cc2C(C)(C)C)cc1 (stereo unspecified)	u	7%	-17	3.5µM*	71µM*	-15
CCCCC#CC1C=CC(Oc2ccc(C(=O)OC)cc2)C(COC(=O)OCC)O1 (stereo unspecified)	x	6%[21 µM]	x	x	x	x
CC(=O)c1cccc(NC(=O)CCS(=O)(=O)c2ccc3c(c2)n(C)c(=O)c(=O)n3C)c1	36%	3%	x	-11%	-3%	x
COc1ccc2c(c1)c1ncn(CCN3CCCC3)c(=O)c1n2C	25%	3%	-17	-13%	-4%	-13
O=C(COC(=O)C1(c2ccc(F)cc2)CCCC1)NCc1ccco1	2%	0%	-4	50µM*	23%	4
O=C(Nc1nnc(C2CC2)o1)c1ccc(S(=O)(=O)N2CCCc3ccccc32)cc1	45%	10%	-6	-23%	50µM*	-3
Cc1c([N+](=O)[O-])cnc(Sc2ccccc2)c1[N+](=O)[O-]	u	x	-3	40µM*	x	x
CCCCCn1c(CNC(=O)c2ccc(F)cc2)nc2ccccc21	41%	-3%	x	-9%	-3%	x
O=C(O)c1cc(O)c2c(c1)[C@H]([C@H]1c3cc(C(=O)O)cc(O)c3C(=O)c3c(O[C@@H]4OC(CO)C(O)C(O)C4O)cccc31)c1cccc(O[C@@H]3OC(CO)C(O)C(O)C3O)c1C2=O (stereo partly specified)	x	x	x	x	x	x	ME-1 growth=-19%
Cc1occc1-c1nnc(SCC(=O)NCC2CCCO2)n1C (stereo unspecified)	-6%	-1%	1	56µM*	-3%	5
S=C(c1ccc(-c2cc(Cl)ccc2Cl)o1)N1CCOCC1	18µM*	10%	u	u	35µM*	u
COc1cc(/C=C/C(=O)OC[C@H]2O[C@H](OC3(CO)OC(CO)C(O)C3O)[C@H](O)[C@@H](O)[C@@H]2O)ccc1O (stereo partly specified)	8%	2%	0	-19%	x	4
CC(=O)Oc1ccc(C#C/C=C2\c3ccccc3C(=O)N2c2ccccc2)cc1	25%	4%	-11	-28%	x	-6
O=C1c2ccccc2C(=O)c2c(Nc3ccc(CCO)cc3)ccc(O)c21	8.9µM*	14%	-83*	8.9µM*	1.8µM*	x	ME-1 growth=u
COc1cc(O)c2c(c1)oc(=O)c1c3cc(O)c(O)cc3oc21	x	x	x	x	x	x	ME-1 growth=32µM*
CC(C)(C)OC(=O)CC(=O)NNC(=O)c1nc2ccccc2[nH]1	x	-2%	x	-32%	x	x
COC(=O)c1c(NC(=O)CSc2nnc(-c3ccco3)n2C)sc(C)c1C	u	5%	-1	79µM*	-9%	3
